These results are taken from PubChem BioAssay AID2058 (Sanford-Burnham Center for Chemical Genomics, 2009).

Broadly, the inhibition is the change of the read-out against control, counted positive when it falls.

Among all 290,000 compounds or so, about 150 (0.052%) were called active.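 How the source made its calls: active means inhibition of at least 50% with at least 30 cells and total cytoplasm GFP at most 10,000,000; inconclusive means under 30 cells or total GFP of 10,000,000 plus; inactive means the rest.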 Many of the other results were omitted from the sample, so actives are more common in it than they were. Results with a measured potency or affinity are listed apart.

For the experiment, the target named is G-protein coupled receptor 35 (Homo sapiens) (UniProt Q9HC97). The experiment can be described thus: GPR35 antagonists blocking zaprinast-driven arrestin recruitment, primary screen, imaging, U2OS, beta-arrestin-GFP, zaprinast agonist (AID 2058). The note with it: U2OS GPR35 beta-arrestin-GFP translocation imaging, zaprinast antagonism; at 10 µM; active compounds read high. A general note: Recruitment of arrestin is a read-out of receptor activation apart from second messengers.
G-protein coupled receptor 35 (Homo sapiens), sequence (Q9HC97 whole entry, looked up): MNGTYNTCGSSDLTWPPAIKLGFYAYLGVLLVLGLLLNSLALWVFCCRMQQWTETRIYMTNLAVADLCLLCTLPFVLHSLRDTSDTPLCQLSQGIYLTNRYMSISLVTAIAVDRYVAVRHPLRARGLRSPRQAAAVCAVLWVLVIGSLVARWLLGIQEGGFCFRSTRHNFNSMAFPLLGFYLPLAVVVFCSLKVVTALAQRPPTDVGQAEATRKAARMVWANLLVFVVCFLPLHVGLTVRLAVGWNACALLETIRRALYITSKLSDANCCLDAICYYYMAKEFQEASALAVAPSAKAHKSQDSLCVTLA
In the case of `COc1ccc(/C=C2/S/C(=N/N=C3\CC4CCC3(C)C4(C)C)NC2=O)cc1` (stereo not given), the inhibition is 1.4% (inactive).
For the compound `CSc1nc(Cl)c(C#N)c(-c2ccc(C)cc2)n1`, the inhibition was 61.8% (active).
With `COc1ccccc1NC(=O)N1CCN(Cc2ccc3c(c2)OCO3)CC1` the figure was -7.3% (inactive); with `CCN(CC)S(=O)(=O)c1ccc(Cl)c(NC(=O)c2ccccc2C)c1`, 4.8% (inactive); with `Cc1c(C(=O)Nc2ccc3c(c2)OCCO3)sc2ncnc(N3CCCCC3C)c12` (stereo not given), 1.3% (inactive).
For `COC(=O)c1cc(NC(=O)c2cccc(Cl)c2)c(=O)oc1/C=C/Nc1cc(C)cc(C)c1`, the inhibition was 93.3% (active).
With `Cc1nn(-c2ccccc2)nc1C(N)=O` the figure was 12.1% (inactive); with `O=C(OCc1cc(Cl)ccc1OC(F)F)c1ccc([N+](=O)[O-])o1`, 8.7% (inactive); with `CCN(c1ccccc1)S(=O)(=O)c1ccc(Cl)c(NC(=O)CSc2n[nH]c(N)n2)c1`, 0.7% (inactive).
For `CC(C)NC(=O)/C(C#N)=C\c1ccc(N(C)C)o1`, the inhibition is 50% (active).
With `N#Cc1ccccc1NC(=O)CNc1ccccc1N1CCCCC1` the figure was 19.6% (inactive); with `O=C(NC1CCCCCC1)C1CCCN(S(=O)(=O)c2cccs2)C1` (stereo not given), -5.5% (inactive); with `N#C/C(=C/c1ccc(N2CCCCCC2)o1)c1ccc(Cl)cc1`, 87.6% (active).
With `O=C(CCCN1C(=O)S/C(=C\C=C\c2ccccc2)C1=O)Nc1ccc(O)cc1` the figure was 18.5% (inactive).
The same measure for `C[C@H](NC(=O)c1nc[nH]c1C(=O)N[C@H](C)c1ccccc1)C(=O)OC(C)(C)C`: 5.8% (inactive); for `COc1ccc(OC)c(N(CC(=O)Nc2ccc3c(c2)OCCO3)S(C)(=O)=O)c1`: -8.2% (inactive); for `CSc1ccc(-c2sc(Nc3ccccc3)n[n+]2-c2ccc(F)cc2)cc1`: -7.7% (inactive).
Turning to `O=C(Cn1cccc1C(=O)c1ccccc1)NCCCc1ccccc1`, the inhibition is 3.3% (inactive).
The same measure for `CC(C)(C)OC(=O)N1CC=C2C(C#N)=C(N)C(C#N)(C#N)[C@H](c3cccnc3)[C@H]2C1`: 3.8% (inactive).
For `Cc1ccc(S(=O)(=O)N/N=C/c2cccc(OC3CSC3)c2)cc1`, the inhibition is 9.4% (inactive).
With `CN1CC=C2C(C#N)=C(N)C(C#N)(C#N)[C@H](c3cccs3)[C@H]2C1` the figure was 39.8% (inactive).
The same measure for `COc1ccc(NC(=S)N(CCN2CCOCC2)Cc2cc3cc4c(cc3[nH]c2=O)OCO4)cc1`: -1.5% (inactive); for `COc1cc(/C=N/N=C(N)N)ccc1OCc1ccccc1Cl`: -8.2% (inactive).
The same measure for `CCOc1ccccc1CNc1nnnn1C`: 2.8% (inactive).
On to `Cc1ccc(C2=NN(S(C)(=O)=O)C(c3ccc4c(c3)OCO4)C2)cc1` (stereo not given), for which the inhibition is 6.3% (inactive).
With `CC1Cc2ccccc2N1C(=O)c1cccnc1` (stereo not given) the figure was 20.2% (inactive).
As to `COc1ccc(/C=N/n2cnc3c([nH]c4ccc(C)cc43)c2=O)cc1CN1CCCC1`, the inhibition was 1.2% (inactive).
`CCC(Oc1ccc2ccccc2c1)C(=O)O` (stereo not given): the inhibition was 6.8% (inactive).
For the compound `CCCN1C(=O)/C(=C/c2c(N3CCNC(=O)C3CC(=O)OCC)nc3c(C)cccn3c2=O)SC1=S` (stereo not given), the inhibition is 33% (inactive).
The same measure for `CCOC(=O)/C=C(C)\C=C\c1c[nH]c2ccccc12`: -3.8% (inactive).
The same measure for `O=C(CSc1nnc(Cn2c(=O)sc3ccccc32)n1-c1ccccc1)NCC1CCCO1` (stereo not given): 15.8% (inactive); for `O=C1/C(=C/c2ccc(O)c([N+](=O)[O-])c2)SC(=S)N1Cc1ccccc1`: 0.6% (inactive); for `CC(=O)Nc1ccc(S(=O)(=O)NCC2CCC(C(=O)NC(C)c3ccccc3)CC2)cc1` (stereo not given): -1.8% (inactive).
For the compound `CCOC(=O)C1=C(Cc2ccc(F)cc2)C(=O)c2ccccc2C1=O`, the inhibition was 11.7% (inactive).
In the case of `CCc1cccc2c(C(=O)C(F)(F)F)cn(CC(=O)N3CCOCC3)c12`, the inhibition is 7.2% (inactive).
The same measure for `CCOC(=O)CN1CC23C=CC(O2)C(C(=O)NCc2ccccc2OC)C3C1=O` (stereo not given): 13.9% (inactive).
With `N#C/C(=C/c1ccc(N2CCOCC2)o1)c1ccc(Br)cc1` the figure was 37.8% (inactive); with `Cc1oc(=O)c(NC(=O)c2cccc(Cl)c2)cc1C(=O)c1ccccc1`, -3% (inactive).
With `COc1ccc(/C=C2\SC(=S)N(CCC(=O)N3CCCCC3)C2=O)cc1` the figure was 1.2% (inactive); with `CN(C)c1nc(N2CCN(c3ccccc3)CC2)c(C#N)c(=O)o1`, 16.3% (inactive); with `Cc1ccc(S(=O)(=O)N(C)c2ccc(C(=O)NCCc3ccccc3)cc2)cc1`, 3.9% (inactive).
Consider `Cc1[nH][nH]c(=O)c1N=Nc1ccc(Cl)cc1`, for which the inhibition was -3.2% (inactive).
With `CCOC(=O)CC1C(=O)NCCN1c1nc2ccc(C)cn2c(=O)c1/C=C1\SC(=S)N(CC(C)C)C1=O` (stereo not given) the figure was 21.7% (inactive); with `CC(/C=C1\SC(=O)N(CCCC(=O)O)C1=O)=C\c1ccccc1`, -14.5% (inactive).
With `COc1ccc(C2Nc3cc(OC)ccc3-n3cccc32)cc1` (stereo not given) the figure was 7% (inactive).
As for `c1ccc(-c2ccc(SCc3cccnc3)nn2)nc1`, the inhibition is -18.4% (inactive).
With `COC(=O)c1ccc(/C=C(\C#N)C(=O)NC(C)c2ccccc2)cc1` (stereo not given) the figure was -3.1% (inactive); with `O=C(NCC1CC1)Nc1ccccc1`, -5% (inactive); with `Cc1cccc(/C=C2/S/C(=N/N=C3\CC4CCC3(C)C4(C)C)NC2=O)c1` (stereo not given), 1.3% (inactive).
With `O=C(CNC(=O)N1CC(=O)Nc2ccccc21)Nc1ccc(F)c(Cl)c1` the figure was -6.4% (inactive); with `CN1CCc2c(sc3nc(NN)n(Cc4ccccc4)c(=O)c23)C1`, 12.8% (inactive); with `CC1=CC(C)(C)N(C)C(=O)N1c1ccc(Cl)cc1`, 20.7% (inactive).
As to `CC(=O)N1CCc2[nH]c3ccccc3c2C1`, the inhibition was 4.9% (inactive).
With `Cc1ccccc1N1CCN(C2CCCN(C(=O)c3ccc(Cl)s3)C2)CC1` (stereo not given) the figure was 0.1% (inactive).
With `CC[n+]1ccc(/C=C/c2ccc(N(C)C)cc2)c2ccccc21` the figure was 103% (active); with `COC(=O)c1cnn(-c2ccccc2)c1/C=N/NC(=S)Nc1ccccc1`, 35.2% (inactive); with `COC(=O)CN1C(=O)[C@H]2[C@@H](c3ccc(C)o3)N3C(=O)CN(CC4CC4)C(=O)[C@@]3(Cc3ccccc3)[C@H]2C1=O`, 5.1% (inactive).
As for `O=C(O)COc1ccc(/C=C/C(=O)c2ccc3ccccc3c2)cc1`, the inhibition is 12.2% (inactive).
The same measure for `Cc1ccsc1-c1nc(C(N)=O)c2[nH]c(=O)n(-c3ccc(Cl)cc3)c2n1`: -1.2% (inactive).
With `CCCCOC(=O)c1ccc(NC(=O)c2ccccc2OC)cc1`, the inhibition was 12.9% (inactive).
With `Cc1ccc(/C(C#N)=C\c2ccc(N3CCOCC3)o2)cc1` the figure was 27.2% (inactive); with `COc1cccc(Cn2cccc(NC(=O)NCc3ccccc3)c2=O)c1`, -1% (inactive).
With `CCc1ccc(/C=C2/SC(=S)N(CCC(=O)Nc3cccc(C(=O)O)c3)C2=O)cc1` the figure was -9.9% (inactive); with `CC(=O)N(C1=C(O)c2ccccc2C(=O)C1=O)C1CCCCC1`, -5.2% (inactive); with `Nc1c(C(=O)Nc2nccs2)sc2nc(-c3cccs3)cc(C(F)(F)F)c12`, 14.2% (inactive).
The same measure for `CCOc1ccc(CN2CCN(Cc3cccc4nonc34)CC2CCO)cc1` (stereo not given): 97.5% (active); for `COC(=O)Cn1c(C)c(/C=C/c2cc[n+](C)cc2)c2ccccc21`: 17.9% (inactive).
Consider `O=C1C(=O)N(CCN2CCOCC2)C(c2cccc(Cl)c2)/C1=C(\O)c1ccc2c(c1)OCCO2` (stereo not given), for which the inhibition is -1.2% (inactive).
The same measure for `COc1cc(/C=C2/SC(=S)N(Cc3ccccc3)C2=O)cc(Cl)c1O`: 74.4% (active).
With `CCOc1ccc(/C=C/C(=O)c2ccccc2)cc1` the figure was 7% (inactive); with `Cc1nn(C(C)C(=O)NCCc2ccco2)c(=O)c2nn(-c3ccccc3)c(C)c12` (stereo not given), -4% (inactive).
Consider `CC(=O)Nc1sc(/C(C#N)=C\c2cccc(Cl)c2)nc1-c1ccc(C)cc1`, for which the inhibition is 18.1% (inactive).
As to `O=C(CCCC(=O)N(c1ccc(F)cc1)C(C(=O)NC1CCCC1)c1ccc(O)cc1)Nc1ccccn1` (stereo not given), the inhibition is 6.8% (inactive).
Consider `N#CC1=C(N)C(C#N)(C#N)[C@H](c2cccnc2)[C@H]2CN(C(=O)OCc3ccccc3)CC=C12`, for which the inhibition was 0.1% (inactive).
On to `CCc1ccc(C(C)NC(=O)c2ccc3c(c2)OCO3)cc1` (stereo not given), for which the inhibition was -12.5% (inactive).
On to `O=C(CCN1C(=O)S/C(=C/c2ccccc2)C1=O)Nc1ccc(C(=O)O)c(O)c1`, for which the inhibition is 13.4% (inactive).
The same measure for `CSC1=NSC2=NC(=O)/C(=C/c3coc4ccccc4c3=O)C(=N)N12`: 4.5% (inactive); for `Cc1ccccc1Cn1c2ccccc2c2cnn(CC(=O)NCCCN3CCN(C)CC3)c(=O)c21`: -6.2% (inactive).
With `COc1ccc(CCC(=O)Nc2ccc(Cl)c(S(=O)(=O)N3CCCC3)c2)cc1` the figure was -7.8% (inactive); with `O=C(CN1C(=O)S/C(=C\C=C\c2ccccc2)C1=O)Nc1ccc(C(=O)O)cc1`, -0.2% (inactive).
The same measure for `Cc1ccc(-c2c(C(=O)N/N=C/c3ccc(C)o3)nnn2-c2nonc2N)cc1`: 9.3% (inactive); for `COC(=O)c1sc(NC(=O)CSc2nnc(Cn3nnc4ccccc43)n2C)nc1C`: 5.3% (inactive).
For `CC(=O)Nc1ccc(C(=O)/C=C/c2ccco2)cc1`, the inhibition was -4.1% (inactive).
The same measure for `C=CCn1cc(/C=C/c2cc[n+](C)cc2)c2ccccc21`: 17.1% (inactive); for `O=C(CCN1C(=O)/C(=C\c2ccccc2)SC1=S)Nc1ccc(C(=O)O)cc1`: 27.2% (inactive); for `Cn1c(=O)[nH]c(=O)c2c1nc(Sc1nc3ccccc3s1)n2Cc1ccccc1`: 13.4% (inactive).
For `Cc1[nH]c2ccccc2c1/C=C/c1nc2ccccc2c(=O)[nH]1`, the inhibition is -11.7% (inactive).
Turning to `O=C(NCc1nnc(SCc2ccc(C(F)(F)F)cc2)n1-c1ccccc1)C12CC3CC(CC(C3)C1)C2`, the inhibition is 89.4% (active).
With `O=C(c1cc(-c2ccccc2Cl)nc2ccccc12)N1CCOCC1` the figure was 10.1% (inactive); with `CN1C=CC2=C(C#N)C(N)C(C#N)(C#N)[C@H](c3ccccc3)[C@H]2C1` (stereo not given in full), 38.1% (inactive).
